a7 integrin act: qHTS for Activators of Integrin-Mediated Alleviation for Muscular Dystrophy | alpha7betagal myoblasts, beta-gal FDG fluorescence, 48 h | Potency, µM (titrated, usually from 38.3 µM), inactives show at the highest dose activation, hits mostly activators | 0.064% of 350,000 active | AID 624291, 2012;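 also: 100% = response of the positive control SU9516; nearly all actives have a fitted effect of over 60% in size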
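alpha7betagal+/- myoblasts (passage 13, 250/well) treated 48 h at 37C with compounds at 1:260 dilution of DMSO stock. Lysed, then beta-galactosidase activity read as FDG fluorescence (ex 480/em 540) after 30 min, with pre-read for autofluorescence.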
AT treatment: qHTS Assay for Identifying a Potential Treatment of Ataxia-Telangiectasia; F2112 A-T fibroblasts, KAP-1 phosphorylation AlphaLISA; neocarzinostatin DNA damage 30 min before lysis; Potency, µM (series often up to 57.5 µM), without a hit: at the top dose activation, actives largely listed as activators; 0.19% of 320,000 active; also: % of control where 0% means no effect; nearly all actives have a fitted effect of over 45% in size
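hTERT-immortalized A-T patient fibroblasts (F2112), 500 cells/well in OPTI-MEM, 1% FBS, got compounds for 60 min, then NCS for 30 min at 37C. Lysates were then assayed for phospho-KAP-1 by AlphaLISA (anti-pKAP1 donor, anti-KAP1 acceptor beads), 6 hr at 25C.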
Mito fusion yeast: qHTS Assay for Small Molecule Inhibitors of Mitochondrial Division or Activators of Mitochondrial Fusion | Potency, µM (doses to about 46.1 µM), inactives show at the top dose growth rescue (activation), most hits filed as activators | S. cerevisiae fusion-defective mutant growth rescue, CellTiterGlo 48 h | 0.23% of 320,000 active; also: % of control where 0% means no effect; nearly all actives have a fitted effect of over 45% in size
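S. cerevisiae fusion-defective temperature-sensitive mutants (e.g. fzo1-1, mgm1-5) grown 48 h at 37C in YPEG (ethanol/glycerol non-fermentable) medium with 23 nl compound per well; growth rescue read as CellTiterGlo luminescence.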
MCF10A rereplic: A quantitative high throughput screen for small molecules that induce DNA re-replication in MCF 10a normal breast cells. MCF 10A DNA re-replication, Hoechst nuclear intensity, 48 h. Potency, µM (doses to about 46.1 µM), inactives show at the top dose activity, positive = re-replication, most hits filed as activators. 2.9% of 350,000 active; also: % of control where 0% means no effect; nearly all actives have a fitted effect of over 50% in size
SW480 rereplic: A quantitative high throughput screen for small molecules that induce DNA re-replication in SW480 colon adenocarcinoma cells; SW480 DNA re-replication, Hoechst DNA content imaging, 48 h; Potency, µM (highest dose often 46.1 µM), for inactives: at the top dose re-replication activation, most hits filed as activators; 1.8% of 340,000 active; AID 624297, 2012; also: % of control where 0% means no effect; nearly all actives have a fitted effect of over 55% in size
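DNA re-replication was detected as more nuclei of elevated Hoechst intensity after 48 hr exposure to compound (23 nL pinned per well of 250 cells).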
* marks the source's active call; other numbers are inactive results; u = inconclusive; x = not tested or not shown; [ ] = another dose, or the depositor's remark. Most compounds without a hit are left out; they make up all but 4.2% or so of the library. Calls follow the shape of the dose curve; as a rule, active = well fitted activation curve with a large enough effect; inconclusive = small, poorly fitted or top-dose-only effect; inactive = no such curve, though single readings can be large or run the other way. Potency is read from the fitted curve at half-maximal effect.

SMILES	a7 integrin act	AT treatment	Mito fusion yeast	MCF10A rereplic	SW480 rereplic
Cc1ccc(C)c(N2CCN(C(=O)c3ccc(Cn4c(=S)[nH]c5ccc(N6CCOCC6)cc5c4=O)cc3)CC2)c1	10%	-1%	-4%	5.8µM*	22%
CSc1ccc(C2c3[nH]c4ccccc4c3CCN2C(=O)c2cc(C)n(C)n2)cc1 (stereo not given)	x	-3%	12%	x	x
COc1ccc(C(=O)Nc2nc3cc4c(cc3s2)OCCO4)c(OC)c1	12%	-12%	3%	4.1µM*	16%
COc1ccccc1C(=O)O/N=C(\N)c1ccccn1	15%	11%	-2%	-2%	-7%
CC(=O)NC(c1ccc(Cl)cc1)c1ccc2cccnc2c1O (stereo not given)	-78%	x	x	13%	3%
COc1ccccc1-n1cnc2c(c1=O)c1nc3ccccc3nc1n2-c1ccc(C)cc1	13%	-4%	28%	-4%	-44%
N#C/C(=C\c1ccc(-c2ccccc2)cc1)c1nc(-c2ccco2)cs1	18%	3%	-2%	23µM*	1%
CN(C)N=Nc1nc2c(c(=O)n(C)c(=O)n2C)n1CC1CO1 (stereo not given)	-20%	0%	-3%	16µM*	16µM*
CN(CC(=O)Nc1c(Cl)cccc1Cl)C(=O)c1ccccc1Cc1ccccc1	-25%	13%	14%	7%	7%
O=C(Cn1ncc(Cl)c(Cl)c1=O)NCC1CCCCC1	-62%	-8%	-8%	5.8µM*	u
Cc1ccc(NC(=O)C(C)Sc2nnc3n2CCCCC3)cc1S(=O)(=O)N1CCOCC1 (stereo not given)	-6%	x	x	x	x
CC(C)Cn1c(O)c(/C=C2\C=NN=C2c2ccccc2)sc1=S	-1%	32µM*	15%	23µM*	u
Nc1c2c(nc3ccccc13)N(C1CCCCC1)CC2	-46%	2%	-3%	13µM*	u
O=C(OCC(=O)N1CCc2ccccc21)c1c2c(nc3ccccc13)CCCCC2	13%	-6%	u	10µM*	-3%
Brc1[nH]nc2ccccc12	8%	6%	0%	-11%	0%
Cc1onc(-c2ccccc2Cl)c1C(=O)OCN1C(=O)c2ccccc2C1=O	1%	5%	-12%	0%	-5%
COc1cc(-c2cccc([C@H]3[C@@H]4C=CC[C@@H](C)[C@@H]4C(=O)N3Cc3ccccc3)c2)cc(OC)c1OC	-8%	11%	x	7.3µM*	3%
C=CCn1c(SCc2csc(C)n2)nc2sc3c(c2c1=O)CCC(C)C3 (stereo not given)	u	11%	12%	21µM*	-1%
COc1cccc(C(=O)Nc2ccc(NC(=O)c3cc4ccccc4o3)c(OC)c2)c1	-23%	-13%	-3%	10µM*	u
Cc1c(C(=O)OC/C(O)=C(\C#N)c2nc3ccccc3[nH]2)oc2ccc(Br)cc12	14%	-11%	0%	10%	2%
CC1(C)Cc2c(sc(NC(=O)Cc3ccccc3)c2C#N)C(C)(C)N1	-54%	x	x	x	x
COc1ccc(C2C(C#N)=C(N)Oc3cc4c(cc32)OCO4)cc1 (stereo not given)	15%	-10%	22%	21µM*	u
COc1ccc(NC(=O)C(C)N2c3cccc4cccc(c34)S2(=O)=O)cc1OC (stereo not given)	-58%	-3%	13%	8.2µM*	13µM*
COc1ccccc1NC(=O)N(Cc1ccco1)Cc1cc2ccc(C)c(C)c2[nH]c1=O	-18%	-6%	23%	7.3µM*	18µM*
O=C(CNc1n[nH]c(=O)[nH]c1=O)N/N=C/C1CC=CCC1 (stereo not given)	-5%	32µM*	-4%	2%	18%
SMILES	a7 integrin act	AT treatment	Mito fusion yeast	MCF10A rereplic	SW480 rereplic
CCN1CCN(c2ccc(S(=O)(=O)N3CCCCC3)cc2NC(=O)c2ccccc2)CC1	-5%	-6%	-6%	3%	-1%
COC(=O)N=Nc1c(O)n(Cc2ccccc2)c2ccccc12	-7%	25µM*	2%	13%	13%
CC1CCC2(CC1)NC(=O)N(NC(=O)c1cc3ccccc3o1)C2=O (stereo not given)	-2%	6%	1%	-1%	0%
CCn1c(=O)c(C(=O)NNC(=O)c2cccc(Cl)c2)c(O)c2ccccc21	4%	7%	10%	23µM*	u
CC(C)[N+](C)(C)CC(O)COc1cccc2ccccc12 (stereo not given)	x	x	x	4%	1%
C=CCOc1ccc(Br)cc1/C=N/O	3%	x	7%	2%	-2%
O=C(Nc1ccc(F)cc1F)c1cc2nc(-c3ccco3)cc(C(F)(F)Cl)n2n1	x	x	-6%	x	x
CC(=O)c1c(C)[nH]c(C(=O)OCC(=O)NCc2ccccc2)c1C	2%	x	x	x	x
CS(=O)(=O)N(CC(=O)Nc1ccc(S(=O)(=O)N2CCOCC2)cc1)c1ccccc1Br	-18%	-3%	-5%	-4%	2%
COc1ccc(CNC(=O)c2cc3c(=O)n4ccccc4nc3n(Cc3cccnc3)c2=N)cc1	-31%[7.66 µM]	2%	-14%	u	18%
COCCOC(=O)c1c(C)oc2ccc(NS(=O)(=O)c3ccc(C)cc3)cc12	-2%	-7%	22%	16µM*	-9%
O=c1cc2c(nn1Cc1ccc(Cl)cc1Cl)-c1ccccc1CC2	-24%	5%	u	u	1%
O=C(Oc1cccc2cccnc12)c1ccc(N2C(=O)C3C4CCC(C4)C3C2=O)cc1 (stereo not given)	7%	-8%	2%	15µM*	18µM*
Clc1ccc(N2CCN(Cc3cc4ccccn4n3)CC2)cc1	x	x	23µM*	x	x
CC(=O)c1ccc(NC2=C(N3CCOCC3)C(=O)c3ccccc3C2=O)cc1	-35%	-13%	-8%	0%	3%
Cc1cc(=O)[nH]c(N/N=C/c2cccc(Br)c2)n1	-5%	7%	4%	2%	-11%
O=C(N/N=C/c1ccc(N2CCCCC2)o1)c1ccccc1	-56%	5%	-3%	23µM*	u
CCOC(=O)C1=C(c2ccccc2)NC(N)=NC1c1ccc(OCc2ccc(Cl)cc2)c(OC)c1 (stereo not given)	-58%	0%	3%	18µM*	u
O=C1NC(=Nc2ccccc2Cl)S/C1=C\c1cccc([N+](=O)[O-])c1	-7%	1%	-23%	u	-7%
COc1ccc(-c2sc3ccccc3c2C#Cc2cncn2C)cc1	-26%	32µM*	x	u	6%
CCn1c(SCc2ccc(OC)cc2)nnc1-c1ccncc1	-2%	-1%	1%	21µM*	-3%

Bioassay records as filed in PubChem BioAssay.
